# Measured values taken from a collection of fitness landscapes (doi:10.1016/j.celrep.2020.107928).
# Over roughly 81,000 sequences, “one-hybrid fitness for binding NBS DNA” has its median near -0.1; the highest 2% begin near 0.36. This excerpt belongs to a sample that is enriched for the highest values.
# B1: Caulobacter ParB omega fusion; a variant is named by its letters at X, in order, B8GW30 (parent)
# chain: MESVVVGEPGMSEGRRGLGRGLSALLGEVDAAPAQAPGEQLGGSREAPIEILQRNPDQPRRTFREEDLEDLSNSIREKGVLQPILVRPSPDTAGEYQIVAGERAWRAAQRAGLKTVPIMVRELDDLAVLEIGIIENVQRADLNVLEEALSYKVLMEKFERTQENIAQTIGKSXSHVANXMRLLXLPDEVQSYLVSGELTAXHARAIAAAADPVALAKQIIEGGLSVRETEALARKAPNLSAGKSKGGRPPRVKDTDTQALESDLSSVLGLDVSIDHRGSTGTLTITYATLEQLDDLCNRLTRGI
# Variants of: B1
# Test: one-hybrid fitness for binding NBS DNA (the Noc-binding site; scaled: cognate 1, non-cognate 0); higher = stronger binding
# Conditions: with NBS DNA site
# Summary of the method: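 Pre- and post-selection plasmids were Illumina-sequenced, three replicate libraries were pooled, and any variant with under 10 reads was removed. The libraries were Caulobacter ParB with four specificity codons randomised, selected in E. coli USO through a HIS3 reporter whose site is 19 bp from the promoter. Cells grew 48 hours at 37°C on M9 without histidine, with 0.1 mM IPTG and 5 mM 3-AT. Fitness is the log change in variant-to-wild-type read ratio, rescaled against cognate and non-cognate.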
row,Variant,one-hybrid fitness for binding NBS DNA
1,QMKG,0.336
2,QMVD,≤ 0.2
3,QMVR,0.424
4,QMKR,1.03
5,QMKL,0.262
6,QMVP,≤ 0.2
7,TAHS,≤ 0.2
8,IMVC,≤ 0.2
9,HTKM,≤ 0.2
10,KTGG,≤ 0.2
11,ETHC,≤ 0.2
12,RRLQ,0.209
13,RPDR,≤ 0.2
14,RRLR,0.702
15,RRQK,0.261
16,RRQF,0.221
17,RRGF,≤ 0.2
18,RRGQ,0.239
19,RRLG,0.245
20,RRDR,0.666
21,RRQR,0.765
22,RRGR,0.744
23,SFAS,≤ 0.2
24,HDCG,≤ 0.2

row,Variant,one-hybrid fitness for binding NBS DNA
1,DQVR,≤ 0.2
2,KNLL,≤ 0.2
3,DPPY,≤ 0.2
4,PPNW,≤ 0.2
5,ARKC,≤ 0.2
6,HVNI,≤ 0.2
7,HCSE,≤ 0.2
8,RCER,0.245
9,RRNR,0.813
10,RRRR,0.904
11,RRNE,≤ 0.2
12,RGRR,0.336
13,RERR,≤ 0.2
14,RRER,0.629
15,RRSM,0.311
16,RRSF,≤ 0.2
17,RRNG,0.343
18,RPER,≤ 0.2
19,RRSR,0.756
20,PAQI,≤ 0.2
21,TDSA,≤ 0.2
22,YSRC,≤ 0.2
23,RRHF,0.207
24,RRCC,0.325

row,Variant,one-hybrid fitness for binding NBS DNA
1,RRHQ,0.293
2,RRWK,0.249
3,RRHR,0.771
4,RRCF,≤ 0.2
5,RRCR,0.75
6,RRWR,0.732
7,RRWG,0.216
8,RRYR,0.728
9,ETHW,≤ 0.2
10,GAPL,≤ 0.2
11,TTDQ,≤ 0.2
12,QPFL,≤ 0.2
13,QGKK,≤ 0.2
14,MPVQ,≤ 0.2
15,KLMT,≤ 0.2
16,PRPV,≤ 0.2
17,TLPW,≤ 0.2
18,PPHD,≤ 0.2
19,RYTW,≤ 0.2
20,DIRL,≤ 0.2
21,DPRL,≤ 0.2
22,QCRL,0.401
23,QMRL,0.287
24,QCKL,0.307

row,Variant,one-hybrid fitness for binding NBS DNA
1,QPRL,≤ 0.2
2,QTKL,0.395
3,DCRL,0.405
4,QTDL,≤ 0.2
5,QTVL,≤ 0.2
6,QTYL,≤ 0.2
7,QTRL,0.406
8,DKKC,≤ 0.2
9,LTSP,≤ 0.2
10,DSLM,≤ 0.2
11,GRHR,≤ 0.2
12,VANW,≤ 0.2
13,RFPW,≤ 0.2
14,RCCM,≤ 0.2
15,PGLH,≤ 0.2
16,CHHR,≤ 0.2
17,QRYL,≤ 0.2
18,QRVL,≤ 0.2
19,QRKL,0.367
20,FRYF,≤ 0.2
21,INML,≤ 0.2
22,RHNS,0.505
23,RHDS,≤ 0.2
24,RHIS,≤ 0.2

row,Variant,one-hybrid fitness for binding NBS DNA
1,RHRS,0.585
2,RHRD,≤ 0.2
3,RHWS,≤ 0.2
4,RHNH,≤ 0.2
5,RHYS,0.376
6,RHRN,≤ 0.2
7,RHHS,0.443
8,RHHD,≤ 0.2
9,RHHN,≤ 0.2
10,MVLT,≤ 0.2
11,QIMY,≤ 0.2
12,AMWR,≤ 0.2
13,RYEA,≤ 0.2
14,SMFC,≤ 0.2
15,RFVV,≤ 0.2
16,KGDK,≤ 0.2
17,QCFY,0.213
18,QRAY,0.516
19,QRFY,0.392
20,QSAY,≤ 0.2
21,QSFY,≤ 0.2
22,QCAY,0.21
23,PAFP,≤ 0.2
24,VCPS,≤ 0.2

row,Variant,one-hybrid fitness for binding NBS DNA
1,MCMN,≤ 0.2
2,DHRV,≤ 0.2
3,QRTM,0.414
4,QRTS,0.685
5,QCTQ,≤ 0.2
6,QSTM,≤ 0.2
7,QRTV,0.412
8,QCTM,≤ 0.2
9,QCTV,≤ 0.2
10,QRTF,0.294
11,QRTG,0.356
12,QPTV,≤ 0.2
13,QSTQ,≤ 0.2
14,QRTQ,0.437
15,ATLR,≤ 0.2
16,IYRI,≤ 0.2
17,AKFY,≤ 0.2
18,IYLA,≤ 0.2
19,KPSG,≤ 0.2
20,GTKT,≤ 0.2
21,SIIE,≤ 0.2
22,QCTH,0.295
23,QRTP,0.263
24,QRTD,0.259

row,Variant,one-hybrid fitness for binding NBS DNA
1,QPTH,≤ 0.2
2,QRTK,0.414
3,QRTH,0.57
4,QPTK,≤ 0.2
5,QRTN,0.429
6,QPTC,≤ 0.2
7,QCTC,≤ 0.2
8,QRTC,0.395
9,QCTK,≤ 0.2
10,LCDV,≤ 0.2
11,ANGR,≤ 0.2
12,WTTR,≤ 0.2
13,MSHC,0.26
14,SNER,≤ 0.2
15,FAVS,≤ 0.2
16,FHLT,≤ 0.2
17,EFTS,≤ 0.2
18,EFTN,0.392
19,EFTH,≤ 0.2
20,QCTY,0.225
21,QPTY,≤ 0.2
22,QRTY,0.519
23,PRAG,≤ 0.2
24,GACS,≤ 0.2

row,Variant,one-hybrid fitness for binding NBS DNA
1,RKMR,0.577
2,RHMN,≤ 0.2
3,RKMP,≤ 0.2
4,RHMP,≤ 0.2
5,RCMR,0.461
6,RKMH,0.214
7,RTMN,≤ 0.2
8,RTMP,≤ 0.2
9,RHMR,0.368
10,RLMR,0.341
11,RTMR,0.503
12,RPMR,≤ 0.2
13,SFRE,≤ 0.2
14,NGWG,≤ 0.2
15,SIAC,≤ 0.2
16,KQGK,≤ 0.2
17,IDPS,≤ 0.2
18,ICRN,≤ 0.2
19,NDES,≤ 0.2
20,PLNE,≤ 0.2
21,RGAY,≤ 0.2
22,IIPP,≤ 0.2
23,THSS,≤ 0.2
24,NHMG,≤ 0.2

row,Variant,one-hybrid fitness for binding NBS DNA
1,RRMQ,0.253
2,RIMR,0.319
3,RRMR,0.723
4,RRMF,≤ 0.2
5,RQMR,0.385
6,RQMP,≤ 0.2
7,RAMR,0.341
8,RSMR,0.369
9,RQMD,≤ 0.2
10,VAIA,≤ 0.2
11,LTDL,≤ 0.2
12,HGGT,≤ 0.2
13,AFTK,≤ 0.2
14,SQEG,≤ 0.2
15,CATP,≤ 0.2
16,LHPG,≤ 0.2
17,CDGK,≤ 0.2
18,SSSM,≤ 0.2
19,GDDT,≤ 0.2
20,QKAT,0.543
21,QKAC,≤ 0.2
22,QKAG,≤ 0.2
23,QKFT,0.366
24,QKFS,0.277

row,Variant,one-hybrid fitness for binding NBS DNA
1,QKFF,≤ 0.2
2,SHPD,≤ 0.2
3,QKML,≤ 0.2
4,HTHP,≤ 0.2
5,RGSE,≤ 0.2
6,SGGC,≤ 0.2
7,TILG,≤ 0.2
8,LRDT,≤ 0.2
9,RTGI,≤ 0.2
10,RYKP,≤ 0.2
11,RYKC,0.367
12,RYYC,≤ 0.2
13,RYKN,0.218
14,RYVH,≤ 0.2
15,RYKS,0.57
16,RYKH,0.396
17,RYKD,≤ 0.2
18,RYVC,≤ 0.2
19,KHNS,≤ 0.2
20,NLKT,≤ 0.2
21,YEHY,≤ 0.2
22,ADVD,≤ 0.2
23,SIIV,≤ 0.2
24,DVHC,≤ 0.2

row,Variant,one-hybrid fitness for binding NBS DNA
1,VIQR,≤ 0.2
2,YNMS,≤ 0.2
3,QPRY,≤ 0.2
4,QCYY,0.275
5,QLDY,≤ 0.2
6,QTYY,0.262
7,QKYY,≤ 0.2
8,QKRY,0.518
9,QLRY,0.451
10,QCRY,0.637
11,QKDY,≤ 0.2
12,QTRY,0.685
13,QTWY,≤ 0.2
14,QLYY,≤ 0.2
15,GQTS,≤ 0.2
16,PQAC,≤ 0.2
17,GTQM,≤ 0.2
18,HAAV,≤ 0.2
19,KEKL,≤ 0.2
20,GHAV,≤ 0.2
21,VLHR,≤ 0.2
22,PYWE,≤ 0.2
23,HKSN,≤ 0.2
24,MTAW,≤ 0.2

row,Variant,one-hybrid fitness for binding NBS DNA
1,VLNA,≤ 0.2
2,TGSV,≤ 0.2
3,QAYY,≤ 0.2
4,QAFY,0.396
5,QAAY,≤ 0.2
6,QIHY,≤ 0.2
7,QIYY,≤ 0.2
8,QMYY,≤ 0.2
9,QMRY,0.566
10,QADY,≤ 0.2
11,QAFN,≤ 0.2
12,QMDY,≤ 0.2
13,QIRY,0.378
14,QARY,0.499
15,WTQT,≤ 0.2
16,RKML,≤ 0.2
17,FQSI,≤ 0.2
18,MFAL,≤ 0.2
19,SWRR,≤ 0.2
20,QHYY,≤ 0.2
21,QHDY,≤ 0.2
22,QSYY,≤ 0.2
23,QSRY,0.505
24,QHRY,0.488

row,Variant,one-hybrid fitness for binding NBS DNA
1,QSDY,≤ 0.2
2,YIRY,≤ 0.2
3,DRDT,≤ 0.2
4,KCNT,0.207
5,KRNT,0.617
6,KRDT,0.421
7,NRDT,≤ 0.2
8,NRNT,≤ 0.2
9,MDAV,≤ 0.2
10,TRPC,≤ 0.2
11,QMTS,0.403
12,QCTS,0.458
13,QKTN,≤ 0.2
14,QMTH,≤ 0.2
15,QMTD,≤ 0.2
16,QHTP,≤ 0.2
17,QHTN,≤ 0.2
18,QKTD,≤ 0.2
19,QHTS,0.372
20,QSTS,0.364
21,QKTS,0.475
22,QPTS,≤ 0.2
